Structures are written as SMILES. Several values for one entry are separate records, joined by “and”; a condition that tells them apart may be missing. Identical values can stand only once. About 83,000 compounds went through this panel and 20% of them were active in at least one assay; those are over-represented in the sample as a whole.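 The test compound was applied at a single concentration to cells in 96-well plates for 48 hours, and percent growth was recorded.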 Unmarked numbers belong to inactive results. Activity calls are given as the source filed them. Rule for the calls: active = growth percent below 10; inactive = the rest.

Test in all cases: NCI-60 one-dose screen, 48 h (100 = growth as untreated, 0 = no growth, -100 = all killed)
Assay [1] concerns SR leukemia.
Assay [2] has as its system RPMI-8226 leukemia.
The subject of assay [3] is OVCAR-8 ovarian.
Assay [4] concerns OVCAR-5 ovarian.
The subject of assay [5] is OVCAR-4 ovarian.
Assay [6] has as its system SK-OV-3 ovarian.
For assay [7], the system named is IGROV1 ovarian.
Assay [8] relates to OVCAR-3 ovarian.
The test system of assay [9] is HS 578T breast.
For assay [10], the system named is NCI/ADR-RES ovarian.

Turning to `Cc1cc(O)c(C(C)C)cc1Cl`, the growth in assay [1] (10 µM unless noted) was 103%; in [2] (10 µM), 110%; in assay [3] (10 µM) it was 104%; in [4] (10 µM) it was 105%; in [5] (10 µM) it was 109%; in [6] (10 µM) it was 101%. Moreover, the growth in [7] (10 µM) is 112%; in assay [8] (10 µM) it was 103%; in assay [9] (10 µM) it was 99.5%; in [10] (10 µM), 112%.

For `CCCCCCCCCCCC[N+](C)(C)Cc1ccccc1`, the growth in [1] (10 µM unless noted) was 4.5% (active); in assay [2] (10 µM), -48.3% (active); in assay [3] (10 µM) it was 11.9%; in assay [4] (10 µM) it was 55.6%; in assay [5] (10 µM) it was 3.85% (active); in assay [6] (10 µM), 34.9%. Further, the growth in [7] (10 µM) is -49.2% (active); in [8] (10 µM), -0.287% (active); in assay [9] (10 µM), 43.2%; in assay [10] (10 µM) it was 96.8%.

For `O=C1C=C(O)c2ccccc2C1=O.[Ag]`, the growth in assay [1] (10 µM unless noted) was 103%; in assay [2] (10 µM), 104%; in assay [3] (10 µM), 95.4%; in [4] (10 µM), 115%; in assay [5] (10 µM) it was 95.4%; in assay [6] (10 µM), 137%. Also, the growth in assay [7] (10 µM) was 105%; in assay [8] (10 µM) it was 117%; in [9] (10 µM) it was 96.7%; in [10] (10 µM), 109%.

`CCCC1CCC(=C2C(=O)CCC2=O)O1` (configuration not stated): the growth in assay [1] (10 µM unless noted) is 96.5% and 78.2%; in assay [2] (10 µM) it was 119% and 113%; in assay [3] (10 µM) it was 112%; in [4] (10 µM), 96.8% and 97%; in assay [5] (10 µM), 98.2%; in assay [6] (10 µM) it was 104% and 110%. Also, the growth in assay [7] (10 µM) was 121%; in [8] (10 µM), 101% and 94%; in [9] (10 µM), 109% and 97.8%; in assay [10] (10 µM), 108% and 106%.

Regarding `CC1=CC(C)=Nc2ccc(Cl)cc2N1`, the growth is 91.1% in [1] (10 µM unless noted); 102% in assay [2] (10 µM); 102% in [3] (10 µM); 112% in [4] (10 µM); 110% in [5] (10 µM); 98.7% in assay [6] (10 µM). The growth in assay [7] (10 µM) was 103%; in assay [8] (10 µM), 102%; in assay [9] (10 µM), 104%; in assay [10] (10 µM) it was 102%.

Turning to `NNc1ccc2ccccc2c1`, the growth in assay [1] (10 µM unless noted) was 82.3% and 94.9%; in [2] (10 µM), 92.8% and 97.2%; in [3] (10 µM), 97.8% and 96.2%; in assay [4] (10 µM) it was 92.3% and 93%; in assay [5] (10 µM), 89.9% and 88.2%; in assay [6] (10 µM), 76.3% and 91.1%. In addition, the growth in assay [7] (10 µM) was 83% and 103%; in assay [8] (10 µM), 92.1% and 99.6%; in assay [9] (10 µM) it was 96.1% and 98.9%; in assay [10] (10 µM), 97.1% and 101%.

For the compound `OC(CN1CCCC2CCCCC21)c1cc2ccccc2c2ccccc12` (configuration not stated), the growth in [1] (10 µM unless noted) was -36.1% (active); in assay [2] (10 µM), 15.8%; in [3] (10 µM), 51.6%; in assay [4] (10 µM), 34.2%; in [5] (10 µM), 29.1%; in [6] (10 µM), 37.7%. The growth is 58.1% in assay [7] (10 µM), 30.6% in [8] (10 µM), 26.1% in [9] (10 µM) and 17.4% in [10] (10 µM).

As for `CC[N+](CC)=c1ccc2nc3c(cc(N)c4ccccc43)oc-2c1`, the growth was -47.2% (active) in assay [1] (10 µM unless noted); 10.2% in assay [2] (10 µM); -28.4% (active) in assay [3] (10 µM); -81.7% (active) in assay [4] (10 µM); -42.6% (active) in assay [5] (10 µM); -72.7% (active) in assay [6] (10 µM). Also, the growth in assay [7] (10 µM) was -42.2% (active); in [8] (10 µM), -56.8% (active); in assay [9] (10 µM) it was -26.2% (active); in assay [10] (10 µM), -62.2% (active).

Take `CCO/C=C1\SC(=S)N(c2cccc(O)c2)C1=O`: the growth is 85% in [1] (10 µM unless noted); 94.6% in [2] (10 µM); 99.4% in assay [3] (10 µM); 97.8% in assay [4] (10 µM); 93.8% in assay [5] (10 µM); 91.9% in assay [6] (10 µM). Further, the growth in [7] (10 µM) was 99.2%; in [8] (10 µM), 102%; in assay [9] (10 µM), 108%; in assay [10] (10 µM) it was 107%.

As to `COc1cccc2c1C(=O)c1c(O)c3c(c(O)c1C2=O)C[C@@](O)(C(=O)CO)C[C@@H]3OC1CC(N)C(O)C(C)O1` (some centres not stated), the growth in [1] (0.0025 µM) is 81.5%; in assay [1] (2.5 µM), -29.1% (active); in [1] (10 µM), -0.536% (active); in assay [2] (0.0025 µM), 101%; in [2] (1 µM) it was -15.7% (active); in assay [2] (2.5 µM), 62.7%. Moreover, the growth in [2] (10 µM) is -17.4% (active); in assay [3] (0.0025 µM), 99.5%; in [3] (1 µM), 36.6%; in assay [3] (2.5 µM), 45%; in assay [4] (0.0025 µM), 102%; in [4] (1 µM), 84.4%. Also, the growth in assay [4] (2.5 µM) is 120%; in [4] (10 µM), -59.3% (active); in assay [5] (0.0025 µM) it was 114%; in assay [5] (1 µM), 68%; in [5] (2.5 µM) it was 67.6%; in [5] (10 µM), 14.1%. Moreover, the growth in [6] (0.0025 µM) was 95.6%; in assay [6] (1 µM) it was 28.4%; in assay [6] (2.5 µM) it was 43.4%; in [6] (10 µM), 13.8%; in assay [7] (0.0025 µM), 85.7%; in assay [7] (1 µM), 19.9%. Moreover, the growth in [7] (2.5 µM) was 50%; in [7] (10 µM) it was -7.77% (active); in [8] (0.0025 µM) it was 105%; in assay [8] (1 µM), 81.8%; in assay [8] (10 µM) it was 10.2%; in assay [9] (0.0025 µM), 97.9%. For the same compound, the growth was 70.8% in assay [9] (1 µM); 50% in [9] (2.5 µM); -68.2% (active) in assay [9] (10 µM); 103% in assay [10] (0.0025 µM); 104% in assay [10] (1 µM); 99% in [10] (2.5 µM). Moreover, the growth in assay [10] (10 µM) is 4.94% (active).

Source of the values: PubChem BioAssay (NCI).
